CHX counter: affects cycloheximide protein synthesis inhibition readout, counter-screen. cell reporter, cycloheximide protein synthesis inhibition counterscreen. max response, %. actives 12% (n = 300,000); in the data active = max response mostly above about 13%, no sharp cut-off; inactive = mostly below about 14%; note: read at 38.3 µM for the half of the compounds with a filed dose; 0% is about no effect
Pf growth 96h: P. falciparum growth inhibition at 96 hour, primary screen for plastid delayed-death inhibitors; P. falciparum luciferase reporter growth, 96 h; Potency, µM (titrated, usually from 28.7 µM), inactives show at the highest dose activity change, negative = inhibition, usual class: inhibitors; actives 6.9% (n = 320,000); note: potency is the fitted concentration of half-maximal effect; % is set by controls: 0 for no effect and ±100 for the full control effect
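Luminescence readout: decreased luciferase signal marks inhibited growth of reporter-expressing P. falciparum in infected red cells (2% hematocrit, 0.05% parasitemia final), exposed to compound two generations (96 h, 37 C, 5% CO2).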
Shiga inhibitor: inhibitors of Shiga toxin in Vero cells; Vero cells, Shiga toxin protein synthesis inhibition reporter; inhibition, % at 38.7 µM; actives 9.2% (n = 290,000); AID 2315; in the data active = inhibition mostly above about 28%, no sharp cut-off; inactive = mostly below about 43%; note: 0% is about no effect
HCMV inh: human cytomegalovirus inhibition; HFF cells, HCMV-luciferase reporter, 72 h; active compounds read low; activity change, negative = inhibition, % at 57.5 µM; actives 4.5% (n = 410,000); in the data active = activity change below about -60%; inconclusive = no clear call, values can overlap the other calls; inactive = above about -39%; note: % is set by controls: 0 for no effect and ±100 for the full control effect
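Human foreskin fibroblasts infected with luciferase-reporter HCMV at MOI 1 PFU/cell, compounds at two doses. Luciferase measured 72 h post infection; normalized to buffer-only basal and Salinomycin (10uM) controls.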
Pf growth 48h: inhibits P. falciparum growth in the first generation, 48 h | P. falciparum luciferase growth in erythrocytes, 48 h | Potency, µM (titrated, usually from 28.7 µM), for the others: top-dose activity change, negative = inhibition, hits mostly inhibitors | actives 5.9% (n = 310,000); note: potency is the fitted concentration of half-maximal effect; % is set by controls: 0 for no effect and ±100 for the full control effect
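First compound was added to culture medium, then infected red cells at 0.1% parasitemia and 2% hematocrit (final). After incubation at 37 C under 5% CO2, luciferase detection reagent was dispensed and light output recorded.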
* marks the source's active call; other numbers are inactive results; ? = inconclusive; . = not tested or not shown. A selection: hits, their analogues and other compounds. The true share with any hit is near 20%. Unless noted, calls come from the whole dose curve; as a rule, active = well fitted inhibition curve with a large enough effect; inconclusive = small, poorly fitted or top-dose-only effect, or another doubt; inactive = no such curve, though single readings can be large or run the other way.

SMILES	CHX counter	Pf growth 96h	Shiga inhibitor	HCMV inh	Pf growth 48h
O=C(Cn1nnc(-c2ccc(N3CCOCC3)cc2)n1)OC1CCCCC1	2	7.4µM*	15	-16	235%
O=C(COC(=O)c1ccccc1Nc1ccccc1)NCc1ccco1	16*	?	26	9	.
CC1=C(C(=O)N2CCN(c3ccccc3)CC2)C2(CCCCC2)OC1=O	.	.	.	-37	.
Cc1ccc(NC(=O)c2c3c(nc4ccccc24)CCC3)cc1S(=O)(=O)N(C)C	37*	?	50*	-40	-14%
Cc1oc(-c2ccc(Cl)cc2)nc1CN1CCCC(C(=O)NCCc2ccc(Cl)cc2)C1 (stereo not given)	.	.	.	4	.
CCOc1ccc(/C=C(\C#N)C(=O)NC2CC2)c(OCC)c1	.	.	.	-30	.
O=C(c1nc2ccccn2c1CN1CCC(Cc2ccccc2)CC1)N1CCCC1	-2	-2%	-12	-26	10µM*
CCc1ccc(NC(=O)c2ccc(F)c(S(=O)(=O)NCc3ccc(Cl)c(Cl)c3)c2)cc1	.	.	.	54	.
CC(=O)N1CCc2cc(C(=O)CN3CCN(c4ccccn4)CC3)ccc21	37*	-13%	77*	6	50%
CC(C)(/C=N/NC(=O)CSCc1ccc(Cl)cc1)CCC#N	21	12%	10	81	-8%
Cc1ccc(S(=O)(=O)N2CCOCC2)cc1C(=O)OCC(=O)NCc1ccccc1	.	-9%	.	6	?
CCOC1=C2CN(S(=O)(=O)c3ccc(C)cc3)[C@H](c3ccccc3)C[C@H]2n2c(=O)n(-c3ccccc3)c(=O)n2C1	.	.	.	-13	.
C[C@]12c3[nH]c4cc(-c5ccco5)ccc4c3CCN1C(=O)[C@@H](CC(=O)NCc1cccc(C(F)(F)F)c1)C[C@@H]2C(=O)N1CCCCC1	.	.	.	-34	.
N#C/C(C(=O)NCc1ccco1)=C1/SC=C(c2ccccc2)N1c1ccccc1	-4	5.2µM*	11	?	0%
COc1cccc(-c2cc(C(F)(F)F)nc(NCc3ccc(F)cc3)n2)c1	.	.	.	-17	.
CC(C)c1onc(C(=O)Nc2cccc(O)c2)c1[N+](=O)[O-]	31*	92%	145*	?	-29%
CC(C)c1ncc([N+](=O)[O-])n1C	.	0%	.	.	-2%
COc1ccc(NC(=O)Nc2ccccc2C(N)=O)cc1	26*	13%	72	-26	5%
CCCCNC(=O)COC(=O)c1c2c(nc3ccccc13)/C(=C/c1cccs1)CC2	52*	?	104*	78	-25%
CCCCN(C)CCCNC(=O)c1ccc2nc(N3CCCCC3)sc2c1	.	.	.	-21	.
CCSc1nnc(NC(=O)C2(C)Cc3ccccc3C(=O)O2)s1 (stereo not given)	-1	-4%	2	21	13µM*
CC1Sc2ccc(S(=O)(=O)NCc3ccccc3)cc2NC1=O (stereo not given)	2	13µM*	13	-7	-2%
CCCCN1CC(COc2ccccc2)OC1=O (stereo not given)	5	2.9µM*	33	-28	2%
CNC(=O)c1cc(C)c(-c2ccccc2)s1	46*	.	35	53	?
O=C(c1ccc(S(=O)(=O)c2ccc(F)cc2)c([N+](=O)[O-])c1)N1CCCCCC1	-4	-17%	-6	?	3.3µM*
SMILES	CHX counter	Pf growth 96h	Shiga inhibitor	HCMV inh	Pf growth 48h
C=CCn1c(Cn2c(-c3cnccn3)nc3ccccc32)nc2ccccc21	.	.	.	36	.
O=C(OC1CCCCC1)c1ccc(NC(=O)c2ccco2)cc1	36*	2.9µM*	61*	-25	?
COc1cccc(C2=Nn3c(nnc3-c3cc(OC)cc(OC)c3)SC2)c1	-3	.	-3	.	.
CCOc1ccccc1NC(=O)CN1CCN(C(=O)C2CCCO2)CC1 (stereo not given)	1	?	-3	-13	8%
COc1ccccc1C/C(N)=N/OC(=O)c1cccc([N+](=O)[O-])c1	5	?	47	125	12µM*
Cc1ccc(C2(C)NC(=O)N(CC(=O)NNC(=O)c3ccoc3C)C2=O)cc1 (stereo not given)	.	16%	.	-6	2%
CS(=O)(=O)c1ccccc1-c1nnc(-c2ccc(Cl)cc2)o1	19*	2%	64*	35	36%
CCCCCCCC(=O)NNC(=O)c1ccc(F)cc1	-5	-15%	-9	20	-19%
Cc1nc(C)c(C(=O)Nc2ncc([N+](=O)[O-])s2)o1	-11	187%	-16	?	322%
O=C(Cn1cnc2ccccc2c1=O)NCCC(=O)N1CCN(c2ccccc2)CC1	2	-11%	-8	-3	?
C/C(=N\NC(=S)NCc1ccccc1)c1ccc(C#N)cc1	-2	-2%	-5	-17	?
CCOc1ccc(N=Cc2ccc3ccccc3c2)cc1	1	215%	-4	26	5%
CCN(CC)CCNC(=O)c1ccc(NC(=O)c2cccc(S(=O)(=O)N3CCc4ccccc43)c2)cc1	.	1µM*	.	?	0.74µM*
O=C(CSc1nnc2c3ccccc3c3ccccc3c2n1)Nc1ccccc1F	6	0%	14	-88*	12%
COC(=O)c1c(C)nn(-c2ccc(OC(F)(F)F)cc2)c1-c1snnc1C	2	13µM*	-10	-20	?
C=Cc1ccc(Cn2c(=O)n(-c3cccc(C)c3)c(=O)c3c2c2cc(C)ccc2n3C)cc1	.	.	.	-8	.
CN(CC(=O)Nc1ccc(Cl)c(C(F)(F)F)c1)C(=O)c1ccc(S(=O)(=O)N2CCOCC2)cc1	.	.	.	0	.
CCCCCC1C(=O)N2C=C(c3ccccc3)c3ccccc3N2C1=O (stereo not given)	.	.	.	-10	.
COC(=O)c1cc2sc(C)cc2n1Cc1nc(-c2cccc(Br)c2)oc1C	.	.	.	11	.
O=c1oc2ccccc2c(N2CCCCC2)c1[N+](=O)[O-]	-1	33%	11	28	-3%
O=C(Nc1ccnn1C1CCN(C(=O)c2cnsn2)CC1)c1cccc(F)c1	18*	?	16	25	-5%
Cc1cccc(Nc2nc(CC(=O)O)cs2)c1	41*	?	105*	-22	46%
COc1ccc(CC(=O)Nc2nnc(CC(C)C)s2)cc1S(=O)(=O)N1CCOCC1	.	?	.	-17	?
O=S(=O)(c1ccccc1)N1CCN(S(=O)(=O)c2ccc(F)cc2)CC1	-1	10µM*	.	32	35%
COCCCN(C(=O)C1=COCCO1)c1c(N)n(Cc2ccccc2)c(=O)[nH]c1=O	.	.	.	-25	.
Cn1cnc2c(SCc3ccccc3)ncnc21	.	.	.	-19	.
Cc1cccc(-n2ncc3c(N4CCC(C)CC4)ncnc32)c1	68*	81%	95*	147	.

From PubChem BioAssay
